The results in this text go back to PubChem BioAssay AID1851 (National Center for Advancing Translational Sciences (NCATS), 2009).

Values joined by “and” are separate entries in the source; they are usually repeats but may differ in a detail not shown here. Identical values can stand only once. The whole screen tested about 16,000 compounds, of which about 5,700 (36%) were called active. Another 24% or so got no clear call; they are omitted. The list shows a part of the results. Values without a mark were called inactive. The call rests on the fitted dose curve; in most records, active means well fitted curve in the direction sought with a large enough effect; inconclusive means small, poorly fitted or top-dose-only effect, or effect the other way; inactive means no such curve, though single readings can be large or run the other way. Peptide text beside a SMILES is read from it. * marks the point of attachment. Cbz = O=C(OCc1ccccc1)*

The AC50 is the midpoint of the concentration-response curve, whichever way the signal moves.
On the % scale 0 is the no-effect control and ±100 the full control effect.

This experiment deals with Cytochrome P450 1A2 (Homo sapiens) (UniProt P05177). Kind of experiment: Cytochrome panel assay with activity outcomes. The following applies: recombinant CYP, pro-luciferin dealkylation, luminescence, p450-cyp1a2; series mostly up to 57.1 µM; activity, negative = inhibition: at the top concentration.
Chain of Cytochrome P450 1A2 (Homo sapiens) (P05177 whole entry, looked up): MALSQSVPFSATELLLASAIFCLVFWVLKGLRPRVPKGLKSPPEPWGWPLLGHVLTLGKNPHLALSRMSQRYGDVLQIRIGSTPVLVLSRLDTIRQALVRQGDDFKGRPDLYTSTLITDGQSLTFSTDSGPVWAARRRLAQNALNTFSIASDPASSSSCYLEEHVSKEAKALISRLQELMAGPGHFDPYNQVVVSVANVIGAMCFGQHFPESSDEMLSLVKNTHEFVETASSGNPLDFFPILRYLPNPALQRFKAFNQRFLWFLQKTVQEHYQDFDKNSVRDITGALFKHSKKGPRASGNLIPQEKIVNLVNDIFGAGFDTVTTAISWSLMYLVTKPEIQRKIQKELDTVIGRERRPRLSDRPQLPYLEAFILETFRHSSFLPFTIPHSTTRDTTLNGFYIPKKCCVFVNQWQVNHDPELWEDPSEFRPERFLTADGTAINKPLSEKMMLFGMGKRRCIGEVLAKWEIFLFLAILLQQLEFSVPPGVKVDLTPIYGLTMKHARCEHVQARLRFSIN
As for `O=C(N[C@@]1(C(=O)O)C[C@@H]1c1ccccc1)c1ccccc1`, the activity, negative = inhibition is 2.45% [at 11.4 µM].

For the molecule `Fc1ccc(C2=Nn3c(Cc4ccccc4F)nnc3SC2)cc1`, the concentration at half-maximal activity (AC50) was 0.355 µM (active). As for `N[C@H](C(=O)O)c1ccc(C(=O)O)cc1`, the “activity, negative = inhibition” value is -18.9%.

In the case of `C/C(CC(=O)NC1CCCC1)=N\NC(=O)Cc1cccs1`, the “activity, negative = inhibition” value was -21.3%. For the molecule `N/C(CC/C(N)=N/O)=N\O`, the activity, negative = inhibition is -17.8% [at 11.4 µM]. As to `Cc1cc(C(=O)N/N=C/c2cccc([N+](=O)[O-])c2)c(C)o1`, the half-maximal activity concentration (AC50) is 1.41 µM (active).

`O=C(O)CN=C1NC2(CCCC2)Cc2ccccc21`: the “activity, negative = inhibition” value was 3.63%. On to `CCOCCCNC(=O)C1CCN(S(=O)(=O)N2CC(C)CC(C)C2)CC1` (stereo unspecified), for which the “activity, negative = inhibition” value was -3.01%. Take `Cc1cnc(CNc2ncncc2-c2ccccc2Cl)cn1`: the concentration at half-maximal activity (AC50) is 15.8 µM (active). In the case of `O=[N+]([O-])C1=CC=C2C(=NC3(CCCCC3)N2O)C1=NC1CCCCC1`, the AC50 was 10 µM (active). Consider `COC(=O)Nc1ccc2[nH]cc(CCNC(C)=O)c2c1`, for which the AC50 is 0.316 µM (active).

In the case of `CCNc1ncc2nc(-c3cn(C)c4ccccc34)c(=O)n(C)c2n1`, the half-maximal activity concentration (AC50) is 0.1 µM (active). Turning to `CCN(CC)CC#CCOC(=O)[C@@](O)(c1ccccc1)C1CCCCC1`, the half-maximal activity concentration (AC50) is 3.98 µM (active). Still for that read-out and setting: under `COc1ccccc1C/C(N)=N/OC(=O)c1ccc(C)c([N+](=O)[O-])c1` stands 14.1 µM (active). `C=CC[C@@H]1C=C[C@H](O/N=C(\C)CCN2CCc3nc(CC)c(CC)cc3C2)[C@H](CO)O1`: the activity, negative = inhibition was -3.35% [at 11.4 µM]. Take `O=C(NCc1ccco1)C(c1ccccc1)N(C(=O)Cc1cccs1)c1ccccc1F` (stereo unspecified): the “activity, negative = inhibition” value was -14.5%. For the molecule `COc1ccc(CN2C(=O)c3ccccc3C(/C=N\OCc3ccc(F)cc3)C2=O)cc1` (stereo unspecified), the AC50 is 12.6 µM (active). As for `O=C(NC(C(=O)c1ccccc1)n1cnccc1=O)c1ccccc1` (stereo unspecified), the “activity, negative = inhibition” value was 3.62%. For the molecule `CCn1c(N)nc2ccccc21`, the AC50 is 25.1 µM (active). Turning to `CN(C)Cc1ccccc1-c1nc(NCc2ccccc2)c2ccccc2n1`, the AC50 is 1.26 µM (active). For `CN1CCN(c2nc(-c3ccccc3C(F)(F)F)nc3ccccc23)CC1`, the AC50 was 10 µM (active).

Turning to `O=c1c2ccccc2c(-c2ccc(Br)cc2)nn1Cc1ccccc1`, the half-maximal activity concentration (AC50) is 2.82 µM (active).

Regarding `Cc1nn(CCc2n[nH]c(=S)n2-c2ccc(F)c(Cl)c2)c(C)c1[N+](=O)[O-]`, the “activity, negative = inhibition” value is -3.99%.

As for `CCn1nccc1C(=O)Nc1nc2ccccc2n1CCN1CCCCC1`, the “activity, negative = inhibition” value was -11.5%.

`CC(=O)OC[C@@H]1O[C@@H](O/N=C2/C[C@@H](O)[C@@H](O)[C@@H]3[C@@H]4C(=O)N(C[C@@H]5CCCO5)C(=O)[C@H]4CC[C@@H]23)[C@H](OC(C)=O)[C@H](OC(C)=O)[C@@H]1OC(C)=O`: the “activity, negative = inhibition” value is 5.86% [at 11.4 µM]. Take `COC(=O)c1sccc1NC(=O)CN(C)NS(=O)(=O)c1ccc(F)cc1`: the concentration at half-maximal activity (AC50) is 11.2 µM (active).

As to `CCCCNc1c(C(=O)OCC)c(C)nc2c1cnn2CC`, the AC50 is 63.1 nM (active) and 631 nM (active). Consider `COc1ccc(C(C(=O)NC2CCCC2)N(C(=O)c2snc(-c3ccc(F)cc3)c2N)c2ccccc2)cc1` (stereo unspecified), for which the “activity, negative = inhibition” value is 2.42%. Take `COc1ccc(-n2c(=O)c(-c3cn(C)c4ccccc34)nc3cncnc32)cc1`: the AC50 was 0.316 µM (active). For `Cc1ccc(CNC(=O)CN2C(=O)COc3ccc(C)cc32)cc1`, the AC50 was 3.16 µM (active). On to `O=c1oc2cc(N=Cc3ccc4c(c3)OCO4)ccc2c2ccccc12`, for which the half-maximal activity concentration (AC50) was 0.00794 µM (active). Turning to `Cc1cc(CNC(=O)[C@@H]2C[C@H]2[C@@H](NP(=O)(c2ccccc2)c2ccccc2)c2ccccc2)nn1C`, the “activity, negative = inhibition” value is -17.4%.

As to `Cn1c(CCN2CCCCC2)nc2cc([N+](=O)[O-])ccc21`, the “activity, negative = inhibition” value is -14.1%. Regarding `CC(=O)N1CCC2(CCN(Cc3ccncc3)CC2)CC1`, the “activity, negative = inhibition” value is -11.1%. For the molecule `CC(C)C(=O)Nc1ccc(NC(=O)c2cccnc2)cn1`, the “activity, negative = inhibition” value is -6.09%. As to `CC(=O)N1CCC(=O)N(C(C)C)c2ccccc21`, the “activity, negative = inhibition” value was -11.8%. In the case of `CC(SCc1cn2cc(Cl)ccc2n1)C(=O)O` (stereo unspecified), the “activity, negative = inhibition” value was -21.4%. For the molecule `CCOC(=O)c1cc2c(=O)n3ccccc3nc2n(CCOC)c1=NC(=O)C(C)(C)C`, the AC50 was 3.16 µM (active). In the case of `Cc1nc2nc(-c3ccc(Cl)cc3)nn2c(C)c1Cl`, the AC50 is 0.562 µM (active). `COC(=O)CCC(NC(=O)OCc1ccccc1)C(=O)NC(CC(C)C)C(=O)OC` (stereo unspecified) (Cbz-Glu(OMe)-Leu-OMe; configuration not given here): the “activity, negative = inhibition” value is 7.39%.

Regarding `CSC1=C(C#N)C(c2ccccc2Cl)C2=C(N1)c1ccccc1C2=O` (stereo unspecified), the AC50 was 0.708 µM (active). As for `COC(=O)[C@@H]1C[C@H]1[C@@H](NC(=O)c1cc(C)nn1C)c1ccccc1`, the AC50 was 15.8 µM (active). With `CN(C)c1ncc2nc(-c3ccc(F)cc3)c(=O)n(C[C@H]3CCCO3)c2n1`, the half-maximal activity concentration (AC50) is 2.51 µM (active). For the molecule `O=C(Nc1ncn[nH]1)c1ccc([N+](=O)[O-])cc1[N+](=O)[O-]`, the “activity, negative = inhibition” value is -24%. Regarding `CCC1=NN(C(=O)CCc2ccccc2)C(O)(C(F)(F)F)C1` (stereo unspecified), the concentration at half-maximal activity (AC50) was 11.2 µM (active). `CCN1C(=O)[C@H]2[C@@H]3[C@H](O)C=CC(=O)[C@H]3CC[C@H]2C1=O`: the activity, negative = inhibition was -16.7% [at 11.4 µM]. As to `CS(=O)(=O)c1ccc([C@H](O)[C@H](CO)NC(=O)C(Cl)Cl)cc1`, the AC50 entry was “inactive”.

Consider `COc1cccc(NC(=O)c2cc(-c3cccnc3)nc3c(Cl)cccc23)c1`, for which the concentration at half-maximal activity (AC50) is 8.91 µM (active). With `CN1CCN(c2nc3cc(C(F)(F)F)ccc3n3cccc23)CC1`, the half-maximal activity concentration (AC50) is 200 nM (active) and 39.8 nM (active). For the molecule `CCOc1ccc(C2C(C(=O)O)c3ccccc3C(=O)N2CCN2CCOCC2)cc1` (stereo unspecified), the “activity, negative = inhibition” value was -19.1%. As to `COc1nc(N)nc2c1ncn2[C@@H]1C[C@H](O)[C@@H](CO)O1`, the activity, negative = inhibition is -7.83% [at 11.4 µM]. As for `CCOc1cccc2cc(C(N)=O)c(=NCc3ccccc3)oc12`, the AC50 is 2.24 µM (active).

Turning to `O=C(O)[C@H]1CCCN(CCC=C(c2ccccc2)c2ccccc2)C1`, the “activity, negative = inhibition” value was -1.11%. Regarding `COCCn1c(=O)cnc2cnc(Oc3ccccc3)nc21`, the AC50 is 15.8 µM (active). As for `O=C(NCCc1ccc(O)cc1)c1ccc(Cl)cc1`, the concentration at half-maximal activity (AC50) was 14.1 µM (active). Consider `O=C(NCc1ccc2c(c1)OCO2)C1CC(c2cccc(Br)c2)=NO1` (stereo unspecified), for which the AC50 was 2 µM (active).
